Test results from PubChem BioAssay (EPA / NIEHS).
Calls of active or inactive are those of the source. Rule for the calls: active = hit-call score of the fitted dose curve at least 0.9, where 1 is the maximum; inactive = score below 0.9.

experiment: ATG_M_19_CIS: Attagene CIS-FACTORIAL HepG2 Assay for M19 Transcription Factor (Internal Marker) (AID 2282939); conditions: HepG2 Attagene CIS-FACTORIAL M19 internal marker reporter; actives raise or lower the signal
Method: ATG_CIS is a cell-based, multiplexed-readout assay that uses HepG2, a human liver cell line, with measurements taken at 24 hours after chemical dosing in a 24-well plate.ATG_M_19_CIS is one of 52 assay component(s) measured or calculated from the ATG_CIS assay. It is designed to make measurements of mRNA induction, a form of inducible reporter, as detected with fluorescence intensity signals by Reverse transcription polymerase chain reaction (RT-PCR) and Capillary electrophoresis technology.Data from the assay component ATG_M_19_CIS was analyzed into 1 assay endpoint. This assay endpoint, ATG_M_19_CIS, was analyzed with bidirectional fitting relative to DMSO as the negative control and baseline of activity. Using a type of inducible reporter, measures of mRNA for gain or loss-of-signal activity can be used to understand the background control at the transcription factor-level as they relate to the gene . Furthermore, this assay endpoint can be referred to as a secondary readout, because this assay has produced multiple assay endpoints where this one serves a background control function. To generalize the intended target to other relatable targets, this assay endpoint is annotated to the background measurement intended target family, where the subfamily is internal marker.
Human liver HepG2 cells are transiently transfected with multiple reporter transcription units (MRTUs) in 6-well plates using FuGene 6 reagent (Roche; 3 ml FuGene/1 mg DNA). The MRTU constructs are regulated by a cis-regulating element (promoter). […] A major difference between the CIS and TRANS system is that in CIS activities of endogenous TFs are measured, whereas the TRANS assay evaluates changes in activities of exogenous, chimeric NR-Gal4 proteins. […] At the end of 24 hour incubation, total RNA was isolated using TriZol reagent (Invitrogen). The isolated RNA is then reverse-transcribed using oligo(dT) primer and Mo-MLV reverse transcriptase (Invitrogen) with DNAse I (Ambion) treatment for 30 min. The one-tenth of the produced cDNA was amplified by PCR using Taq DNA polymerase (Invitrogen) and two reporter sequence-specific primers. The PCR products were fluorescently labeled by primer extension with 6-arboxyfluorescein (6-FAM) 5'-labeled reporter sequence-specific primer (2 min at 95 C, 20 s at 68 C and 10 min at 72 C) and these products were digested with 5U of HpaI (New England Biolabs) for 2h at 37 C. The fragments were purified using Qiaquick PCR columns (Qiagen), analyzed on an ABI 3130xL genetic analyzer (Applied Biosystems) with peak positions identified by using a set of X-rhodamine (ROX)-labeled MapMarker1000 molecular weight standards (BioVentures). The raw capillary electrophoresis data was processed using Attagraph software (Attagene).

outcome, inactive:
O=[N+]([O-])c1ccc2nc[nH]c2c1
CC(=O)Nc1c(I)c(NC(C)=O)c(I)c(C(=O)O)c1I
C1=CCC=C1
CO[Si](CCCNCCN)(OC)OC
CC(O)(P(=O)(O)O)P(=O)(O)O
CC1=C(CC=O)C(C)(C)CCC1
CCCCOC(=O)COc1ccc(Cl)cc1Cl
Oc1ccc(Cl)cc1C1CCCC1
c1cc[c]([Bi]([c]2ccccc2)[c]2ccccc2)cc1
O=C(O)Cc1c[nH]c2ccccc12
CC/C=C\CCCCCO
Clc1ccccn1
O=S(=O)(O)c1cccc2ccccc12
CCC(C)C1N=C(C)C(C)S1 (stereo not given)
COC(=O)[C@]1(C)CCC[C@@]2(C)[C@H]1CC=C1C=C(C(C)C)CC[C@@H]12
CC/C=C\CC1=C(C)CCC1=O
O=C(O)c1ccccc1C(=O)O
COCCCN
O=C1CCCCCCCCCCCCCC1
CNC(=C[N+](=O)[O-])NCCSCc1csc(CN(C)C)n1
C=C1CC[C@H]2C[C@@H]1C2(C)C
CC=CC(=O)O
O=C(C1CCCCC1)N1CC(=O)N2CCc3ccccc3C2C1 (stereo not given)
Cc1cc(O)cc(C)c1Cl
COC(=O)/C=C\C(=O)OC
CCCCCC1CCCC(=O)O1 (stereo not given)
Cc1cc2nc3c(=O)[nH]c(=O)nc-3n(C[C@H](O)[C@H](O)[C@H](O)CO)c2cc1C
Brc1ccc(Oc2ccc(Br)cc2)cc1
O=C(O)c1cc(Cl)cc(Cl)c1O
CC/C=C\CC/C=C/C(OCC)OCC
CCCCNC(N)=O
OCCOCCOCCOCCOCCO
CCCCCCOC(=O)CCCCCCCC(=O)OCCCCCC
CC1=C(CC(=O)O)c2cc(F)ccc2/C1=C\c1ccc(S(C)=O)cc1 (stereo not given)
O=C(Oc1ccccc1)c1ccccc1
CCC(C)=NO
COc1ccccc1OCC(O)CO (stereo not given)
CCC(C)(CCC(C)C)C(=O)O (stereo not given)
CC(C)CC(=O)O
CC/C=C/CCO
